LEDGF integ inh – blocks HIV-1 LEDGF/p75-dependent DNA integration; TR-FRET IN-LEDGF/p75 DNA integration, Eu/Cy5; inhibition, % at 3.7 µM; 370,000 tested, 0.64% active; AID 743269;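 active means inhibition above the screen-wide mean plus 3 SD, cut at about 13% in these data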;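 further: signal is the Cy5 over europium emission ratio at 671 and 618 nm; 0% = plate median of compound wells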
MBD2 inh – blocks human MBD2 binding to methylated DNA. 370,000 tested, 0.31% active. Q9UBB5. TR-FRET, MBD2 binding to methylated oligonucleotide. inhibition, % at 4.4 µM; in the data active means inhibition above about 13%
PLC-gamma1 inh – blocks human PLC-gamma1 enzyme activity. purified PLC-gamma1, fluorogenic substrate, fluorescence. 370,000 tested, 0.84% active. inhibition, % at 12.2 µM. AID 720700. P19174; in the data active means inhibition above about 9.5%
UHRF1 MBD2 ctr – human UHRF1 methylated DNA binding inhibitors; 370,000 tested, 0.75% active; AID 687016; inhibition, % at 4.4 µM; Q96T88; UHRF1 binding to methylated oligo, TR-FRET; in the data active means inhibition above about 21%;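 further: UHRF1 SRA domain binding a hemimethylated CpG hairpin DNA probe; 0% = median of test compound wells and 100% = reference inhibitor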
PLC-beta3 inh – blocks human PLC-beta3 enzyme activity. Q01970. Purified PLC-beta3, fluorogenic substrate, fluorescence. inhibition, % at 12.2 µM. 370,000 tested, 0.18% active; in the data active means inhibition above about 11%;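 further: 0% = median of compound wells on plate and 100% = full blocker control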
Starred values were filed as active, the others as inactive; ! = not confirmed by another sample. Shown are actives, neighbours in structure and some others; about 2.3% of the full set was active somewhere.

SMILES | LEDGF integ inh | MBD2 inh | PLC-gamma1 inh | UHRF1 MBD2 ctr | PLC-beta3 inh
O=C(CSc1nnc(COc2ccccc2)n1Cc1ccco1)Nc1ccc(OCc2ccccc2)cc1 | 1 | -5 | 1 | 1 | 0
C[C@@H]1C[C@H]2[C@@H](C)C(=O)N3[C@H](c4ccccc4)[C@H](C)C[C@H]3[C@@H](C)C(=O)N2[C@@H]1c1ccccc1 | -1 | 3 | 3 | 1 | -4
Cc1ccc(C)c2[nH]c(=O)c(CN(Cc3ccc4c(c3)OCO4)Cc3nnnn3Cc3ccco3)cc12 | 18* | 2 | -44 | 4 | -53
CCOc1ccc(/C=N/Nc2ccccn2)cc1OC | 2 | -2 | -4 | 47* | -7
O=C(c1cc(-c2ccccc2)on1)N1CCC(Oc2cccnc2)CC1 | 0 | 0 | -1 | -2 | 1
CCOC(=O)C1CCN(c2c(C(=O)c3ccccc3)cnc3ccc(CC)cc23)CC1 | 2 | 7 | -2 | 1 | -6
COc1ccc(C(C(=O)NC2CCCCC2)N(C(=O)c2sc(C)nc2C)c2ccccc2C)cc1 (configuration not stated) | 8 | -4 | 9.9* | -1 | 9
C[n+]1c(-c2ccc(C=NNC(=O)c3ccc(C(=O)NN=Cc4ccc(-c5cn6ccccc6[n+]5C)cc4)cc3)cc2)cn2ccccc21 | 31* | 23* | -137 | 37* | -234
Cc1ccc(S(=O)(=O)NCCNC(=O)C2CCCNC2=O)cc1 (configuration not stated) | 1 | 2 | -1 | 21* | 4
Cc1n[nH]c(C)c1S(=O)(=O)N1CCCC(C(=O)O)C1 (configuration not stated) | -3 | 0 | 0 | 0 | -6
CN(C(=O)c1cccc(NC(=O)Cc2cccc(NC(=O)C3CCN(C(=O)C4CC4)CC3)c2)c1)C1CC1 | 5 | -9 | 13* | 0 | 10
COc1ccc(N2CSC3=C(C#N)C(c4cccs4)CC(=O)N3C2)cc1 (configuration not stated) | -2 | 2 | 9.9* | 1 | 0
CCCCCCCCCCOC(=O)Cn1c(COc2cccc(C)c2)[n+](C)c2ccccc21 | 1 | -3 | 5 | -2 | 0
COC(=O)[C@]12C[C@H](CC(=O)NCc3ccc(OC)c(OC)c3)C(=O)N(Cc3ccco3)C1=C[C@H](C(C)C)O[C@@H]2C1CC1 | -4 | -3 | 1 | 0 | 2
CCOC(=O)C1=C(COC(=O)[C@@H](NC(=O)c2cccc(C)c2)C(C)C)NC(=O)NC1C (some centres not stated) | -2 | 3 | 1 | 21* | 1
CS(=O)(=O)N1CCc2cc(C(=O)N3CCN(c4ccccc4F)CC3)ccc21 | 4 | 5 | 6 | 23* | -4
COc1cc2c(cc1OC)CN(c1nc(CN3CCCC3)nc3sc(C)c(C)c13)CC2 | -4 | 3 | -10 | 34* | -21
CN(C)c1ccc(C(=O)c2ccccc2)cc1 | 2 | -3 | -35 | -1 | -44
O=C(NCc1ccccc1)OCCN1C(=O)CCC12CCC(c1ccc(Cl)cc1)CC2 (configuration not stated) | 2 | -4 | 1 | -1 | 0
COC(=O)C1CN(C2CCCC2)CCS(=O)(=O)N1Cc1ccccc1 (configuration not stated) | 1 | 5 | -1 | 3 | 2
CCCC#Cc1cnc2c(c1)C(=O)N([C@H](C)CO)C[C@H](C)[C@@H](CN(C)C(=O)CCN1CCCCC1)O2 | 4 | 12 | 4 | 24* | 0
CCN(CC)S(=O)(=O)c1ccc(Cl)c(C(=O)Nc2cc(C)nn2-c2ccccc2)c1 | 3 | 0 | 3 | 65* | 0
Cc1ccc(NC(=O)CN2C(=O)N/C(=C/c3ccccc3OCc3cccc(C(=O)O)c3)C2=O)cc1 | 10 | -5 | 0 | 0 | -20
CCOc1ccc(N(CC)S(=O)(=O)c2c(C)[nH]c(=O)[nH]c2=O)cc1 | -2 | 0 | 3 | 1 | -1
CCOC(=O)c1sc2nc(-c3ccco3)c3c(c2c1N)CC(C)(C)OC3 | 42* | -1 | -92 | 7 | -134
SMILES | LEDGF integ inh | MBD2 inh | PLC-gamma1 inh | UHRF1 MBD2 ctr | PLC-beta3 inh
CC(C)CNC1CS(=O)(=O)CC1O (configuration not stated) | 1 | -1 | 0 | 22* | -4
CC(=O)c1cccc(NC(=O)c2cc(C)no2)c1 | -5 | 0 | 0 | 64* | 0
CCOc1cccc(/C=N/NC(=S)Nc2ccccc2[N+](=O)[O-])c1O | -2 | 1 | -7 | -9 | -10
Cc1ccc(S(=O)(=O)Nc2cccc3cccnc23)cc1 | -27 | -1 | -46 | 0 | -34
CCc1ccccc1NC(=O)CN(C)C(=O)COC(=O)c1c(Cl)cccc1Cl | -2 | 1 | 3 | 1 | -7
COC(=O)[C@]12C[C@H](CC(=O)NCC3CCCCC3)C(=O)N(CCc3ccc(OC)c(OC)c3)C1=C[C@H](C(C)(C)C)O[C@@H]2C | -3 | 5 | 1 | 23* | 5
CS(=O)(=O)c1sc2nc(-c3cccs3)cc(-c3ccccc3)c2c1N | 20* | -1 | -319 | -3 | -409
N#CCc1ccc(OC[C@@H](O)CN2CCC(C(O)(c3ccccc3)c3ccccc3)CC2)cc1 | -3 | -1 | 1 | 2 | 2
CC(C)CCNC(=O)CSc1nc2c(c(=O)[nH]1)CCC2 | -1 | -5 | 2 | -3 | 2
O=C(Nc1ccc(Br)cc1)O[C@@H]1CC[C@@]23CCCN2C(=O)CCC[C@H]3C1 | 6 | -2 | 3 | 1 | 1
COc1ccc(S[C@]2(C(=O)NCc3ccccc3)CC(=O)N[C@@H]2c2ccc(OC)cc2)cc1 | 8 | 2 | 4 | -1 | 7
CC(=O)N1CCN(CC(C)(C)NS(=O)(=O)c2ccccc2)CC1 | -7 | -1 | 1 | 0 | -1
CCCCCCC/C=C(\C)[C@@H](O)[C@@H](C)C(=O)N1CCC[C@@H]1C(=O)O | 7 | 6 | 8 | 18 | 6
CCOc1ccccc1/C=C/c1onc(C)c1S(=O)(=O)N1CCC(C(=O)N(CC)CC)CC1 | -1 | 13* | -3 | 16 | -17
O=C(OCC(=O)N1CCc2ccccc21)c1ccc([N+](=O)[O-])o1 | 16* | 3 | 8 | 5 | -4
O=C(NN1CC(C(=O)OCc2ccccc2F)CC1=O)c1ccccc1 (configuration not stated) | 0 | 5 | -2 | 22* | -6
O=C(NCc1ccccc1)[C@@H]1CCCN1C(=O)[C@H]1CCCN1C(=O)c1cccs1 | 3 | 3 | -2 | 3 | 11*
COc1ccc(NC(=O)C(Cl)=C(Cl)Cl)cn1 | 2 | 2 | 0 | -3 | 3
N#Cc1ccccc1OCc1cn(CC(=O)c2ccc(O)cc2)nn1 | 3 | 13 | -1 | 22* | -2
CC(C)NC(=O)C1(C)CCCN1C/C=C/c1ccccc1 (configuration not stated) | 7 | -4 | -1 | -1 | -1
CCOc1ccc(-n2nnnc2SCC(=O)Nc2ccc(NC(C)=O)cc2)cc1 | -4 | -3 | 0 | -1 | -1
COC(=O)[C@H](C)N(Cc1cn(Cc2ccccc2)nn1)S(=O)(=O)c1ccccc1Br | 2 | -6 | -1 | 1 | 3

Screening results: PubChem BioAssay, The Scripps Research Institute Molecular Screening Center
